Screening data deposited in PubChem BioAssay by National Center for Advancing Translational Sciences (NCATS).
TGFb SMAD3 inh – blocks TGF-b signaling | HepG2 CAGA-GFP TGF-b/SMAD3 reporter, GFP fluorescence, 18 h; TGF-beta stimulated, 500 pg/mL final | AID 588855 | 410,000 compounds, 1.2% hits | Potency, µM (top dose mostly 46.1 µM), most hits filed as inhibitors; also: nearly all actives have a fitted effect of over 65% in size
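TGF-beta reporter screen: HEPG2 CAGA-GFP, 1% FBS, 500 pg/mL TGF-beta final, 18 h; per-cell GFP summed per well; curves fitted and categorized by class.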
IL-1B inflam inh – blocks inflammasome-driven IL-1 beta release. THP-1 LPS/ATP IL-1B secretion, AlphaLISA, 16 h; hits give low values. AID 743279. 360,000 compounds, 4.7% hits. activity change, % at 57.5 µM; in the data active = activity change below about -50%; inconclusive = mostly about -30% to -49%
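THP-1 cells pretreated 1 hr with compounds (up to 57.5 uM final), then stimulated with LPS (250 ng/mL final) plus ATP (1.25 mM final); secreted IL-1B measured by AlphaLISA after 16 hr, decreased signal indicating inhibition.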
HepG2 tox – counter-screen for TGF-b inhibitors: cytotoxicity in HepG2 cells | HepG2 CAGA-GFP viability, ATP luminescence, 18 h | Potency, µM (titrated, usually from 46.1 µM), usual class: cytotoxic | 410,000 compounds, 0.76% hits
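HepG2 CAGA-GFP cells (1000/well, DMEM with 1% FBS) received compound, then TGF-beta at 500 pg/mL final, and were incubated 18 hours at 37 degrees C. Viability was read by CellTiter-Glo luminescence. Media-only wells were set as complete cell-killing and DMSO as no toxicity.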
TDP1 inh – TDP1 (human) enzyme inhibition; recombinant TDP1, AlphaScreen DNA substrate cleavage; Potency, µM (titrated, usually from 130 µM), usual class: inhibitors; 350,000 compounds, 0.28% hits; AID 485290; also: nearly all actives have a fitted effect of over 40% in size
Target sequence (Q9NUW8 whole entry, looked up): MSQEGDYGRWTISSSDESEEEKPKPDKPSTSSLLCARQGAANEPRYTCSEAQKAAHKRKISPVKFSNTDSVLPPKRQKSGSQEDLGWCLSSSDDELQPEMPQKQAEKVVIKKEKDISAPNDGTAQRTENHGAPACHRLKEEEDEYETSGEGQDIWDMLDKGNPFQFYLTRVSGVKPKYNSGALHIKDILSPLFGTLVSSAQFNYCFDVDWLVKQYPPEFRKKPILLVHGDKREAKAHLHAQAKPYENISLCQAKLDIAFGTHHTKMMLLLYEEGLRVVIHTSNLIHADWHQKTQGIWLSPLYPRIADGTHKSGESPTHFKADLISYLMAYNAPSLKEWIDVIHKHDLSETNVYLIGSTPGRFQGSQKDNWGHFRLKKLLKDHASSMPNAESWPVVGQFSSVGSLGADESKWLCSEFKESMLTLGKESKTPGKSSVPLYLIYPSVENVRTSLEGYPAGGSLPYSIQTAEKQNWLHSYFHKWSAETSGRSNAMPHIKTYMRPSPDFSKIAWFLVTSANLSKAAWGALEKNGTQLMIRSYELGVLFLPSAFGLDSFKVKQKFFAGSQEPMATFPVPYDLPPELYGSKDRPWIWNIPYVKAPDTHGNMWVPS
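E. coli-derived human Tdp1, 1 nM final. Cpd preinc 15 min RT; substrate 15 nM final, 5 min RT; AS bead mix 10 ug/ml final, 10 min RT. Signal loss = tyrosine-FITC cleavage. No-enzyme wells = max signal.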
TDP1 cell CPT – growth inhibition of DT40 Tdp1-/-;hTDP1 cells with camptothecin (screen for TDP1 inhibitors) | chicken DT40 Tdp1-/-;hTDP1 cells + 20 nM CPT, ATP luminescence, 48 h | Potency, µM (top dose mostly 46.2 µM), actives largely listed as inhibitors | 420,000 compounds, 12% hits | AID 686979; also: nearly all actives have a fitted effect of over 55% in size
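Chicken DT40 Tdp1-/- cells stably complemented with human TDP1 were seeded at 400 cells/well in medium containing 20 nM camptothecin, exposed to pin-transferred compounds, and grown at 37 °C for at least 48 hr. Viability was read as ATP luminescence.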
DT40 TDP1 no CPT – qHTS for Inhibitors of human tyrosyl-DNA phosphodiesterase 1 (TDP1): qHTS in cells in absence of CPT; DT40 Tdp1-/- hTDP1 cells, no CPT, ATP luminescence, 48 h; Potency, µM (highest dose often 46.2 µM), actives largely listed as inhibitors; 420,000 compounds, 15% hits; also: nearly all actives have a fitted effect of over 55% in size
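Growth of hTDP1-complemented DT40 Tdp1-knockout cells is measured by ATP luminescence after at least 48 hr compound exposure at 37 °C, with DMSO substituting for the 20 nM CPT used in the parallel screen.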
Numbers stand for hits; 0 = inactive; ? = inconclusive; - = no result given; [ ] = dose if it differs, or a comment. An excerpt weighted towards active compounds, which were near 19% of everything screened. Unless noted, calls follow the shape of the dose curve; as a rule, active = well fitted curve in the direction sought with a large enough effect; inconclusive = small, poorly fitted or top-dose-only effect, or another doubt; inactive = no such curve, though single readings can be large; an effect the other way counts as inactive or inconclusive.

SMILES	TGFb SMAD3 inh	IL-1B inflam inh	HepG2 tox	TDP1 inh	TDP1 cell CPT	DT40 TDP1 no CPT
COCCNC(=O)NC(=O)CSc1nc(C)c(C)c(C)n1	0	0	0	0	0	0
CCCCN(CC)CCNC(=O)CN1C(=O)COc2ccc(S(=O)(=O)N3CCOCC3)cc21	0	-	0	0	0	0
Cc1cc(C)cc(NC(=O)c2sc3nc[nH]c(=O)c3c2C)c1	?	-	0	0	0	0
Cc1ccc(C)c(NC(=O)/C(C#N)=C/c2cn(CC(=O)NCc3ccco3)c3ccccc23)c1	?	0	0	0	16µM	?
CC1CCc2nc(NC(=O)C3COc4ccccc4O3)sc2C1 (centres undefined)	0	0	0	0	16µM	21µM
CCC1CN(C(=O)N2CCC(C(=O)NCCc3ccc(C)cc3)CC2)c2ccccc2O1 (centres undefined)	0	-	0	0	?	21µM
CCOC(=O)N1CCN(S(=O)(=O)N2CCCC(C(=O)NCc3cc(Br)ccc3OC)C2)CC1 (centres undefined)	?	0	0	0	18µM	13µM
CCOC(=O)C1CCN(Cc2nc3ccc([N+](=O)[O-])cc3c(=O)n2-c2ccc(OC)cc2OC)CC1	0	0	0	0	?	?
Cc1ccc(CN2C(=O)c3ccccc3Sc3ccc(C(=O)NCCN4CCOCC4)cc32)cc1	?	0	0	0	?	?
O=C(Nc1ccccc1C(=O)N1CCN(c2cccc(Cl)c2)CC1)C1=CSCCO1	0	0	0	0	0	21µM
O=C1[C@H]2[C@@H](c3ccccc3)N[C@]3(CCCN(Cc4ccc(C(F)(F)F)cc4)C3=O)[C@H]2C(=O)N1Cc1ccccc1	?	0	0	-	18.4µM	?
Cc1ccc2nc(N)nnc2c1	0	0	0	-	?	0.52µM
O=C(c1ccccc1)N1CCCCC1CCN1CCCCC1 (centres undefined)	?	-	0	0	0	0
O=C(c1csnn1)N1CCC2(CCCN(Cc3ccccc3)C2)CC1	-	-	-	-	0	0
Cc1ccccc1Nc1c(-c2ccc(O)cc2)nc2c(C)cccn12	?	-	0	0[12.3 µM]	16.4µM	?
COc1ccc(S(=O)(=O)N2CCCCC2)cc1	0	0	0	0	0	0
COc1ccc2[nH]c(C(=O)N/N=C/c3ccc(OC)c(O)c3)cc2c1	0	0	0	-	1.2µM	1.3µM
O=C(Cn1cnc2nc3c(cc2c1=O)CCCC3)Nc1ccc(F)cc1Cl	0	-	0	0	0	0
CC(=NNC(=O)CSCC(=O)NN=C(C)c1ccccc1)c1ccccc1	?	0	0	-	0	0
CCCCCCNC(=O)c1c(O)c2ccccc2[nH]c1=O	0	0	0	0	?	13µM
Cc1cccc(NC(=O)c2cnccn2)c1	0	0	0	-	0	0
O=C(O)C1CSC(c2coc3ccccc3c2=O)N1 (centres undefined)	?	0	0	0	26µM	?
CC1=C(C(=O)Nc2c(C)cc(C)cc2C)C2(CCN(C(C)C)CC2)OC1=O	0	-	0	0	0	0
Cc1ccc(NC(=O)c2ccccc2SCC(=O)N2CCCC2)cc1S(=O)(=O)N(C)C	?	0	0	0	0	0
COCCn1c(=S)[nH]c2cc(C(=O)N3CCN(Cc4ccc5c(c4)OCO5)CC3)ccc2c1=O	0	0	0	0	?	18.4µM
COc1cc(C=C2C(=O)C=CC2=O)ccc1O	-	-112.9	-	-	0.164µM	0.259µM
CCOc1ccc(-c2cc(OC(=O)c3ccc(F)cc3)c3c(C)oc(C)c3c(=O)c2)cc1	0	-	0	0	?	16µM
Cc1cccc(C)c1OCC(=O)Nc1ccc2c(c1)OCCO2	0	0	0	0	18µM	?
COc1ccc(C)cc1-n1nnc(S(=O)(=O)c2ccc(C)cc2)c1C	0	-	0	0	?	?
